Results reported in PubChem BioAssay AID624483 (NMMLSC, 2012).
About 11,000 (3.1%) of roughly 360,000 compounds were called active. Inconclusive results (about 2%) are left out. The sample as a whole holds a higher share of actives than the screen did. A number with no mark means an inactive call. No stated cut-off is given here; in the data, active means fluorescence intensity above about 16000; inconclusive means no clear call, values can overlap the other calls; inactive means below that.

Experiment: compound fluorescence in toxin protease inhibitor counterscreen, primary screen, artefact control for toxin protease inhibitor project, biochemical, multiplex microsphere, HTS (AID 624483)
Conditions: compound autofluorescence counterscreen, microsphere flow cytometry; active compounds read high

In order of rising fluorescence intensity:
1. CCCC(=O)Nc1cccc(NC(=S)NC(=O)C(C)Oc2ccc(Cl)cc2Cl)c1 (stereo not drawn)  2030
2. CCOC(=O)N1CCN(C(=S)Nc2ccc(C)cc2C)CC1  2140
3. CCOC(=O)CSc1ccccn1  2150
4. CC(Oc1ccccc1F)C(=O)NN (stereo not drawn)  2470
5. Cc1ccccc1Nc1nc(N)nc(CSc2ccccc2)n1  2510
6. CC1(C)CC(O)C(CCC(O)c2ccccc2)C(C)(C)N1 (stereo not drawn)  2520
7. COc1ccc(-n2nnnc2SCc2nc(N)nc(N3CCOCC3)n2)cc1  2520
8. O=C(NCC1CCCO1)/C(=C/c1ccc(Cl)cc1)NC(=O)c1ccccc1 (stereo not drawn)  2550
9. CC1(C)CC(=O)C/C(=N\NC(=O)c2cccs2)C1  2600
10. CCNC(=O)C1CCCN(C(=O)c2ccc(OC)cc2OC)CC1 (stereo not drawn)  2850
11. Cc1ccc(-c2cnc(C(O)c3cc(Cl)cc(Cl)c3)[nH]2)cc1 (stereo not drawn)  2960
12. COc1cccc(-c2cnc3c(NC(C)=O)cc(-c4cc(F)ccc4OC)cn23)c1  2980
13. COc1cc(F)ccc1-c1cc(C(=O)NCC2CCCCC2)[nH]n1  3000
14. O=C(N1CCCCC1)N1CCN(C(=O)N2CCCCC2)CC1  3210
15. COCCNC(=S)Nc1cc(S(=O)(=O)N2CCOCC2)ccc1N1CCCCC1  3390
16. O=C(CSc1ccc(-c2ccccc2)nn1)NCC1CCCO1 (stereo not drawn)  3400
17. COCCNc1nc(NCc2ccc(NC(C)=O)cc2)c2sccc2n1  3410
18. C/C(=N\N)c1c(-c2ccccc2)c2cc(Br)ccc2[nH]c1=O  3410
19. CCCCC(C(=O)NC(C)(C)C)N(Cc1ccccc1)C(=O)c1snc(C(N)=O)c1N (stereo not drawn)  3460
20. CC(C)N1CCC(=NNc2ccc([N+](=O)[O-])cc2S(=O)(=O)N2CCOCC2)CC1  3480
21. COC(=O)c1ccc(S(=O)(=O)N2CCc3ccccc3C2)cc1  3480
22. Cc1ccccc1-c1csc(C(O)c2cccc(Cl)c2)n1 (stereo not drawn)  3550
23. CC(=O)Nc1ccc(S(=O)(=O)N2CCC(NC(=O)c3ccccc3)CC2)cc1  3580
24. OC[C@@H]1CN(Cc2ccc3c(c2)OCO3)C[C@H](n2cnc3c(NCc4ccco4)ncnc32)O1  3680
25. O=C(N1CCOCC1)N(Cc1ccccc1)c1ccccn1  3710
26. CC(C)c1ccc(NC(=O)COC(=O)c2ccc(CN3CCCC3=O)cc2)cc1  3760
27. COc1cc(C(O)c2nc(-c3cnn(C)c3)cs2)ccc1F (stereo not drawn)  3800
28. CC(=O)N(c1ccc2oc(=O)sc2c1)S(=O)(=O)c1ccc(C)cc1  3830
29. CC(O)(c1cccc(F)c1)c1nc(-c2ccc3c(c2)OCO3)cs1 (stereo not drawn)  3850
30. Cc1ccn(CC(=O)NC2CCCN(Cc3ccccc3F)C2)n1 (stereo not drawn)  3870
31. CN(C)C(=O)c1cccc(-c2cnc3sc(NCc4ccc5c(c4)OCO5)nn23)c1  3900
32. CCC(C)[C@H](NC(=O)N1c2ccccc2NC(=O)[C@@H]1C(C)C)C(=O)N[C@@H](Cc1ccccc1)C(=O)O (stereo partly drawn)  3920
33. COc1ccc(-c2cc(NC=O)c3ncc(-c4cc(OC)c(OC)c(OC)c4)n3c2)c(OC)c1  3920
34. CCOC(=O)C1CCCN(C(=O)c2cccc3ccccc23)CC1 (stereo not drawn)  3960
35. CCCOc1ccc(F)cc1-c1cc(C(=O)NCc2ccc(F)cc2)[nH]n1  3970
36. Nc1ncnc2c1ncn2[C@@H]1O[C@H](C(=O)NS(=O)(=O)c2c(Cl)nc3sccn23)[C@@H](O)[C@H]1O  3980
37. CCOC(=O)c1cnc2nc(SCc3ccccc3Cl)[nH]n2c1=O  4010
38. Nc1nc(CSc2nnnn2-c2ccccc2)nc(Nc2ccccc2)n1  4030
39. CC1CC(=NNC(=O)C2COc3ccccc3O2)CC(C)(C)C1 (stereo not drawn)  4030
40. CC(C)CCC(C)NC(=O)c1ccc2nccnc2c1 (stereo not drawn)  4050
41. CCOC(=O)c1sc(N)c(C#N)c1COC(=O)C1=COCCO1  4150
42. O=C(NCc1ccco1)C1CCCN1S(=O)(=O)c1ccccc1C(F)(F)F (stereo not drawn)  4200
43. CCOc1cc(S(=O)(=O)NC2CC(C)(C)NC(C)(C)C2)ccc1F  4220
44. COc1ccc(OC)c(S(=O)(=O)NCCC(C)C)c1  4230
45. COc1ccc(NC(C)=O)cc1NC(=O)CN1CCN(C2c3ccccc3-c3ccccc32)CC1  4260
46. Cc1nn(CC2CC2)c(=O)n1N(C)c1ncc(C(F)(F)F)cc1Cl  4280
47. O=C(CN1CCOCC1)Nc1ccccc1  4280
48. CC(=O)NC(=S)NNC(=O)c1ccc(Br)cc1  4310
49. CCOC(=O)N1CCC(C(N)=O)CC1  4320
50. CCOC(=O)[C@H]1Nc2ccc(Cl)cc2[C@@H]2[C@H]1C1CC(c3ccccc31)N2C(=O)OCc1ccccc1 (stereo partly drawn)  4370
51. CC(=O)N(OCc1ccc(OC(C)C)c(Cl)c1)C(C)=O  4420
52. O=C(NCc1ccc(F)cc1)c1cc(C2CCCCN2C(=O)c2ccccn2)on1 (stereo not drawn)  4420
53. Cc1cc(Br)cn2c(Cc3ccccc3C(F)(F)F)c(C3CCCCC3)nc12  4420
54. CC(C)(C)C(=O)N(Cc1ccccc1)c1ccccn1  4430
55. Cc1ccc(S(=O)(=O)N2CCC(=O)N([C@H](COCc3ccccc3)Cc3ccccc3)CC2)cc1  4440
56. CCCOc1ccc(/C(O)=C2/C(=O)C(=O)N(CCN(C)C)C2c2ccc(OC)c(OC)c2)cc1 (stereo not drawn)  4510
57. COc1cccc(C2/C(=C(/O)c3ccc(F)cc3)C(=O)C(=O)N2CCN(C)C)c1 (stereo not drawn)  4550
58. COC(=O)c1ccc(OC(=O)c2cnccn2)cc1  4650
59. O=C(Nc1cc(Br)ccc1F)c1nc[nH]c1C(=O)NCc1ccccc1  4670
60. CCOC(=O)c1cnc(SCC(=O)Nc2ccccc2C(=O)OC)nc1N  4740
61. CN(C)/C=C/C(=O)c1ccccc1F  4920
62. N#Cc1ccc(C(=O)Nc2nc(-c3cccs3)c(C(=O)C(F)(F)F)s2)cc1  4970
63. Cc1c(C(=O)Nc2ccccn2)oc2ccc(Br)cc12  5620
64. Cc1ccc(CN(CC(=O)NC2CCCCC2)C(=O)c2csnn2)cc1  5650
65. CCOc1ccc(S(=O)(=O)n2ccnc2)c2ccccc12  5760
66. CC(C)C1CC2=C(C(=O)OC(C)(C)O2)C(c2ccc(F)cc2)O1 (stereo not drawn)  5880
67. CCn1c(SCC(=O)Nc2ccc(Br)cc2)nc2sc3c(c2c1=O)CCN(C)C3  5890
68. Cc1nccn1-c1ccc(NC(=O)[C@H]2O[C@@H](n3cnc4c(N)ncnc43)[C@H](O)[C@@H]2O)cc1  5940
69. Nc1nc2cc(Cl)ccc2n1N  6290
70. Cc1noc(C)c1C(=O)NCC1COc2ccccc2O1 (stereo not drawn)  6410
71. Cc1ccc(CN2CC(N3CCC(Cc4ccccc4)CC3)CS2(=O)=O)cc1 (stereo not drawn)  6680
72. CC(=O)Nc1cccc(Nc2ccc(C#N)cc2)c1  6880
73. CCCC1=Nc2cc(C(=O)NCc3ccco3)ccc2Sc2ccccc21  7310
74. CCOC(=O)c1cnc(SCC(=O)NCc2ccco2)nc1N  9800
75. Cc1ccc(C(=O)NC2CCN(C(=O)N3CCOCC3)CC2)cc1  9950
76. Cn1c(=O)c2c(nc(SCCNS(=O)(=O)c3ccccc3)n2C)n(C)c1=O  10500
77. COC(=O)c1ccc(COC(=O)c2c(C)nn(Cc3ccccc3Cl)c2Cl)o1  10900
78. COc1ccc(C)cc1S(=O)(=O)NCCc1ccccc1  11800
79. CCOCCCN1C(=O)CN(C2CCCCC2)C(=O)C1c1ccc(OCC)c(OC)c1 (stereo not drawn)  15500
80. COc1ccc(S(=O)(=O)N2CCCC2)c(C)c1C  16000

With O=C(Oc1ccccc1)c1ccc2nccnc2c1 the fluorescence intensity was 16700 (active).
In the case of CC(Oc1ccc(Cl)cc1Cl)C(=O)/C=C/N(C)C (stereo not drawn), the fluorescence intensity is reported as 18300 (active).
For CC(Oc1ccc(F)cc1F)C(=O)/C=C/N(C)C (stereo not drawn), the fluorescence intensity was 24200 (active).
For CCC(=O)N(Cc1ccccc1)c1ccccn1, the fluorescence intensity was 20800 (active).
For COc1ccc(/C(O)=C2/C(=O)C(=O)N(CCCN(C)C)C2c2ccccc2)cc1OC (stereo not drawn), the fluorescence intensity was 21200 (active).
In the case of Cc1noc(C)c1C(=O)Nc1ccccn1, the fluorescence intensity is reported as 22800 (active).
With CCOc1ccc(S(=O)(=O)N2CCCCCC2)c2ccccc12 the fluorescence intensity was 16700 (active).
For O=C(NCC1CCCO1)C(C(=O)c1ccccc1)n1cc(Cl)ccc1=O (stereo not drawn), the fluorescence intensity was 19700 (active).
For CN(C)c1nc(N)nc(CSc2nnnn2-c2cccc3ccccc23)n1, the fluorescence intensity was 16800 (active).
With CN(C)c1nc(N)nc(CSc2ccccn2)n1 the fluorescence intensity was 19900 (active).
In the case of CCOC(=O)N1CCC(O)(c2cc(C)c(C)cc2C)CC1, the fluorescence intensity is reported as 23000 (active).
In the case of CCOC(=O)c1cnc(SCC(=O)Nc2cccc(OC)c2)nc1N, the fluorescence intensity is reported as 24000 (active).
In the case of CCOC(=O)c1cnn(Cc2ccccc2Cl)c1N, the fluorescence intensity is reported as 24600 (active).
With CC1C/C(=N/NC(=O)c2cccs2)CC(C)(C)C1 (stereo not drawn) the fluorescence intensity was 23000 (active).
For O=C(CN1CCOCC1)Nc1c(-c2ccccc2)c2cc(Br)ccc2[nH]c1=O, the fluorescence intensity was 21300 (active).
For O=C(N1CCOCC1)N1CCOCC1, the fluorescence intensity was 21400 (active).
In the case of O=C(Nc1ccc(S(=O)(=O)N2CCc3ccccc3C2)cc1)c1ccccc1, the fluorescence intensity is reported as 22600 (active).
For COCCNS(=O)(=O)c1cc(Br)ccc1OC, the fluorescence intensity was 24900 (active).
